# NS1 inh = blocks influenza NS1 protein function. Potency, µM (highest dose often 46.1 µM), without a hit: at the top dose activity, positive = more growth. 270,000 tested, 0.4% active. AID 2326; also: potency is read from the fitted curve at half-maximal effect; actives are rising curves; nearly all actives have a fitted effect of over 50% in size
#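 Recovery from NS1-induced slow growth read by OD600 in budding yeast switched to galactose assay medium (pH 6.0, -URA) at 1:100 dilution. Compound 23 nl per well; the matching strain lacking NS1 serves as control.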
# Pf growth 48h = inhibits P. falciparum growth in the first generation, 48 h. P. falciparum luciferase growth in erythrocytes, 48 h. Potency, µM (doses to about 28.7 µM), for the others: at the top dose activity change, negative = inhibition, hits mostly inhibitors. 310,000 tested, 5.9% active; active = well fitted inhibition curve with a large enough effect; inconclusive = small, poorly fitted or top-dose-only effect, or another doubt; inactive = no such curve, though single readings can be large or run the other way; also: potency is read from the fitted curve at half-maximal effect; % is scaled to controls: 0 for no effect and ±100 for the full control effect
#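 Cell-based growth assay: transgenic P. falciparum expressing firefly luciferase, cultured in red cells within RPMI 1640 containing 0.5% w/v Albumax, 24 mM bicarbonate and gentamycin. A drop in luciferase activity indicates inhibition.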
# SARS PLpro yeast = inhibitors of SARS-CoV papain-like protease in yeast. AID 485353. S. cerevisiae expressing SARS-CoV PLpro, growth rescue. 330,000 tested, 0.19% active. Potency, µM (highest dose often 32.9 µM), for the others: at the top dose activity, positive = growth rescue, actives largely listed as activators; also: potency is read from the fitted curve at half-maximal effect; 0% is about no effect; nearly all actives have a fitted effect of over 55% in size
# Shiga inhibitor = inhibitors of Shiga toxin in Vero cells | Vero cells, Shiga toxin protein synthesis inhibition reporter | inhibition, % at 38.7 µM | 290,000 tested, 9.2% active | AID 2315; in the data active = inhibition mostly above about 28%, no sharp cut-off; inactive = mostly below about 43%; also: 0% is about no effect
# Pf growth 96h = P. falciparum growth inhibition at 96 hours; AID 504834; 320,000 tested, 6.9% active; P. falciparum luciferase reporter growth, 96 h; Potency, µM (series often up to 28.7 µM), for inactives: at the top dose activity change, negative = inhibition, hits mostly inhibitors; active = well fitted inhibition curve with a large enough effect; inconclusive = small, poorly fitted or top-dose-only effect, or another doubt; inactive = no such curve, though single readings can be large or run the other way; also: potency is read from the fitted curve at half-maximal effect; % is scaled to controls: 0 for no effect and ±100 for the full control effect
#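 Readout is luminescence from an integrated firefly luciferase in P. falciparum. Red cells, 2% hematocrit and 0.05% parasitemia final, were cultured with compound through two parasite generations (96 hours) at 37 C, 5% CO2.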
# CHX counter = counter-screen for Shiga toxin inhibitors: cycloheximide protein synthesis inhibition | cell reporter, cycloheximide protein synthesis inhibition counterscreen | max response, % | 300,000 tested, 12% active; in the data active = max response mostly above about 13%, no sharp cut-off; inactive = mostly below about 14%; also: read at 38.3 µM for the half of the compounds with a filed dose; 0% is about no effect
# The depositor's hits bear a star; i = inactive; ? = inconclusive; . = no result given; ! = not active in a repeat; [ ] = remark or other dose. Rows were chosen to be rich in hits. Some 21% of all compounds tested hit in one or more screens of this group. Unless noted, calls follow the shape of the full dose curve.
SMILES,NS1 inh,Pf growth 48h,SARS PLpro yeast,Shiga inhibitor,Pf growth 96h,CHX counter
COC(=O)[C@H](Cc1ccccc1)NC(=O)O[C@@H]1C(=O)c2cc(Br)ccc2O[C@H]1c1cccc(OC)c1,-12.0%,20.8%,0.3%,5.9,5.4%,-2.7
C=Cn1cc[n+](CC(=O)c2ccc(-c3ccccc3)cc2)c1,-9.5%,1.47µM*,-2.0%,.,?,-1.4
Cc1cc(NC(=O)c2cccs2)n(-c2ccccc2)n1,-3.1%,.,-2.5%,-4.1,-2.9%,-3.6
CCn1cc(C2C3=C(CC(C)(C)CC3=O)N(c3ccccc3)C3=C2C(=O)CC(C)(C)C3)c(C)n1,-5.0%,?,16.8%,-12.9,8.28µM*,-4.0
CC/C(=N/NC(=O)c1ccc(Br)cc1)c1ccc(OCCN2CCOCC2)cc1,3.2%,3.6%,5.9%,51.6*,?,17.2
CC1CN(c2oc(-c3ccco3)nc2S(=O)(=O)c2ccccc2)CC(C)O1 (centres undefined),5.0%,6.2%,-12.6%,20.9,5.1%,-2.5
CC1CCCN(C(=O)c2ccc(N3CC4CC(C3)c3cccc(=O)n3C4)c([N+](=O)[O-])c2)C1 (centres undefined),1.8%,20.4%,0.8%,-0.5,-22.5%,0.8
CSc1ccccc1OCc1cc(C(=O)N2CCC[C@H]2C(N)=O)no1,-26.4%,-12.4%,15.9%,27.5,?,17.7
CN(Cc1nc(CC2CC2)no1)CC12CC3CC(CC(C3)C1)C2,-1.4%,5.3%,-1.5%,-13.9,?,-0.3
CS(=O)(=O)N1CCc2cc(C(=O)Nc3ccccc3Cl)ccc21,-25.8%,18.1%,-19.9%,37.5,?,26.7*
O=C1c2ccccc2C(=O)N1CC1=CCS(=O)(=O)C1,-16.5%,-8.3%,-0.3%,-3.0,21.5%,-4.3
CCN(CC)C(=O)c1[nH]cnc1C(=O)NCc1ccc(CNC(=O)OC(C)(C)C)cc1,.,-2.7%,3.4%,.,?,.
COC(=O)C1=C(c2ccc(OCc3ccccc3)cc2)C[C@@H]2CC[C@H]1N2C(=O)NCc1cccc(C(F)(F)F)c1,.,4.15µM*,5.0%,.,1.85µM*,.
CC(C)[C@H](NC(=O)c1ccccc1)C(=O)NC1=NCCS1,.,.,-9.6%,.,.,.
CSc1ccccc1NC(=O)COC(=O)c1ccccc1O,.,-7.2%,0.3%,6.3,6.2%,6.6
CC(C)CCNC(=O)C1(O)c2ccccc2NC(=O)N1c1ccc(Cl)cc1 (centres undefined),-8.0%,6.1%,-0.9%,6.4,55.2%,10.2*
CC(C)(C)c1cc(O)ccc1O,-5.6%,6.01µM*,.,.,10.7µM*,.
Clc1cccc(CSc2nccn2-c2ccccc2)c1,-44.6%,?,0.4%,9.9,?,8.6
COc1ccc(C)cc1Nc1n[n+](-c2ccccc2)c(-c2c(OC)ccc3ccccc23)s1,.,3.7µM*,-2.6%,.,?,.
Cc1ccc(C(=O)N(CN2CCCC2=O)c2ccccc2)cc1C,10.3%,?,-2.8%,70.0,?,2.3
COc1ccc(C)cc1Nc1n[n+](-c2ccccc2)c(-c2cc(OC)c(OC)cc2Br)s1,9.2%,?,3.5%,-6.5,9.28µM*,-2.1
CCCCCCCCc1nc(SCC(C)=O)n[nH]1,-35.7%,-12.6%,-3.9%,28.2,3.5%,-1.3
CCCCCCCCCn1c2c(c(=N)c3c1CCC3)CCC2,-38.7%,0.294µM*,-123.8%,-6.8,0.131µM*,-4.6
Cc1ccc(Cn2nc(C)c(NC(=O)CSc3nc4c(c(C(F)(F)F)n3)CCc3ccccc3-4)c2C)cc1,0.7%,?,2.0%,-17.6,?,-8.6
CC(C)CCN(C(=O)CCSc1ccc(F)cc1)c1c(N)n(Cc2ccccc2)c(=O)[nH]c1=O,.,9.28µM*,-7.1%,.,?,.
SMILES,NS1 inh,Pf growth 48h,SARS PLpro yeast,Shiga inhibitor,Pf growth 96h,CHX counter
CCOc1ccc(C(=O)COC(=O)c2cccc(-n3cnnn3)c2)cc1,-5.1%,102.1%,7.4%,50.7*,44.6%,56.2*
COc1ccc(S(=O)(=O)N(C)c2ccc(C(=O)NCc3ccccn3)cc2)cc1OC,-0.5%,-3.2%,-5.4%,-16.1,-9.2%,0.7
Cc1cccnc1NC(=O)C(c1ccccc1)c1ccccc1,14.0%,16.4%,1.2%,-1.6,28.9%,4.8
CN1CCN(C(c2ccccc2)c2ccccc2)CC1,.,?,.,.,5.5%,.
COc1ccc(-c2nnc3n(CCc4ccccc4)c(=O)c4ccccc4n23)cc1OC,-10.8%,19.7%,4.9%,35.9,11.7µM*,6.6
CCCCn1c(=O)c2[nH]c(C34CC5CC(CC3C5)C4)nc2n(CCCO)c1=O,.,.,.,-8.3,.,1.4
CCOC(=O)CC1CCCCN1C(=O)c1ccc2oc(CCc3ccccc3)nc2c1 (centres undefined),-14.1%,-18.1%,-1.1%,34.4*,?,17.1*
CC(Cc1cccs1)NC(=S)Nc1ccc(Cl)cc1 (centres undefined),-50.0%,-5.7%,-82.4%,45.2*,?,20.6*
O=C(COC(=O)CNC(=O)c1ccc(Cl)cc1Cl)NC1CCCCCCC1,.,0.0%,0.2%,.,0.0%,.
Cc1ccc(C)c(C(=O)C(C)Sc2nc3nn(-c4ccccc4)c(=O)c-3c3n2CCCCC3)c1 (centres undefined),15.0%,?,5.9%,-2.1,9.28µM*,-1.7
CCCCOc1ccc(C(=O)C(CN2CCOCC2)c2ccccc2)cc1 (centres undefined),-24.0%,?,-35.1%,8.5,?,0.4
Cc1nn(Cc2ccc(Cl)cc2)c(C)c1NC(=O)CSc1nc2c(c(C(F)(F)F)n1)CCc1ccccc1-2,22.8%,?,1.9%,-9.8,4.65µM*,-2.3
Cc1cc(C)c(C#N)c(SCCS(=O)(=O)c2ccc(C(C)(C)C)cc2)n1,1.8%,7.38µM*,-0.5%,-8.0,.,-2.3
O=C(NC(=S)NCC1CCCO1)c1cccs1 (centres undefined),21.1%,-10.8%,?,25.6,-0.6%,12.5*
COC(=O)c1ccc(CNCC(O)COc2ccc(-c3ccccc3)cc2)cc1 (centres undefined),-6.0%,?,-0.6%,37.5,11.2%,3.0
O=C(CSCCO)Nc1ccc([N+](=O)[O-])cc1,1.8%,5.8%,0.3%,17.7,0.9%,-2.3
COc1ccccc1C(=O)NNC(=O)c1ccccc1Br,-0.4%,10.0%,1.7%,.,10.4µM*,13.3*
CC(C)Cc1cc(C(=O)N2CCCC(C(=O)c3cc(F)ccc3F)C2)no1 (centres undefined),4.6%,7.4%,0.3%,5.4,4.65µM*,12.7
COCCC1CCCCN1C(=O)c1ccc2nc(Cc3ccccc3F)oc2c1 (centres undefined),1.8%,?,-10.0%,96.7*,5.3%,60.6*
CC(C)(CNC(=S)NCCc1ccccc1)CNC(=S)NCCc1ccccc1,8.3%,13.1µM*,19.6%,-2.7,?,-0.7
O=[N+]([O-])c1ccc(-c2cn(-c3ccccc3)c(=S)[nH]2)cc1,11.8%,19.8%,4.7%,22.2,0.0%,-1.2
Cc1ccc(Nc2nc(N)[nH]c(=O)c2N=O)cc1,5.8%,?,0.3%,-1.7,?,-4.6
C=CCNC(=O)NC(=O)COC(=O)/C=C/c1cccc([N+](=O)[O-])c1,.,16.5%,4.8%,14.5,4.8%,7.6
COc1ccc(C(=O)NCCS(=O)(=O)NCc2cccs2)cc1,.,34.6%,-6.0%,.,?,.

# Compound activity: PubChem, National Center for Advancing Translational Sciences (NCATS)
